Shown are actives, neighbours in structure and some others; about 5.4% of the full set was active somewhere.
Lassa entry inh – blocks Lassa virus binding to or entry into cells; Lassa virus pseudotype entry inhibition, cell reporter; AID 540256; 300,000 compounds, 1.2% hits; Potency, µM (titrated, usually from 37.9 µM), for inactives: at the highest dose activity change, negative = inhibition, most hits filed as inhibitors; calls by dose curve; tested in HEK293 cells; further: nearly all actives have a fitted effect of over 50% in size
Marburg entry inh – blocks Marburg virus binding to or entry into cells; Marburg virus pseudotyped entry inhibition, cell reporter; Potency, µM (top dose mostly 37.8 µM), for inactives: at the top dose activity change, negative = inhibition, most hits filed as inhibitors; 300,000 compounds, 1.8% hits; AID 540276; calls by dose curve; tested in HEK293 cells
Vaccinia Venus – vaccinia inhibition (Venus reporter) | Vaccinia virus Venus reporter expression, fluorescence | Potency, µM (doses to about 36.5 µM), for inactives: at the highest dose activity change, negative = inhibition, usual class: inhibitors | 330,000 compounds, 0.46% hits | AID 720580; calls by dose curve; tested in A549 cells; further: nearly all actives have a fitted effect of over 30% in size
Vaccinia mCherry – inhibitors of vaccinia virus infection (mCherry reporter signal) | Vaccinia virus mCherry reporter infection, fluorescence | Potency, µM (highest dose often 36.5 µM), without a hit: at the highest dose activity change, negative = inhibition, actives largely listed as inhibitors | 310,000 compounds, 0.63% hits | AID 720579; calls by dose curve; tested in A549 cells; further: nearly all actives have a fitted effect of over 35% in size
Sm TGR inh – blocks Schistosoma mansoni thioredoxin glutathione reductase. purified TGR, DTNB reduction, TNB absorbance 405 nm. 360,000 compounds, 3% hits. Potency, µM (doses to about 114 µM), for the others: at the top dose activity change, negative = inhibition, hits mostly inhibitors; active means well fitted inhibition curve with a large enough effect; inconclusive means small, poorly fitted or top-dose-only effect; inactive means no such curve, though single readings can be large or run the other way; further: nearly all actives have a fitted effect of over 60% in size
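First, TGR (20 nM dispensed) and NADPH were mixed with compound. Second, a 15 min room-temperature incubation followed. Third, further NADPH and then DTNB were added to start the reaction. Finally, TNB absorbance was monitored kinetically.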
FMDV inh – blocks foot and mouth disease virus; Potency, µM (titrated, usually from 57.9 µM), without a hit: at the top dose activity change, negative = inhibition, usual class: inhibitors; FMDV antiviral cell-based qHTS; 410,000 compounds, 1.2% hits; calls by dose curve; tested in HEK293T cells; further: read-out not given here; nearly all actives have a fitted effect of over 45% in size
Active calls of the source: *; i = inactive; ? = inconclusive; nt = no result shown; [ ] = remark or other dose. On the % scale 0 is the no-effect control and ±100 the full control effect; potency means the concentration at half of the fitted maximal effect.

SMILES | Lassa entry inh | Marburg entry inh | Vaccinia Venus | Vaccinia mCherry | Sm TGR inh | FMDV inh
C=CCOc1c(Cl)cc(CNc2ccc(N(C)C)cc2)cc1OC | ? | ? | nt | nt | 18µM* | -17%
COC[C@@H]1CCCN1[C@@H]1C[S+](=O)([O-])N[C@@H]1COCc1ccccc1 | -2%[46.1 µM] | nt | nt | nt | nt | nt
O=C(CCl)N(c1ccccc1)C1CCCCC1 | ? | ? | ? | ? | 3.2µM* | ?
CCOc1ccccc1NC(=O)Cn1nc(-c2ccco2)ccc1=O | -1% | -14%[46.1 µM] | -5% | i | 16µM* | 8%
Cc1ccc(OCC(=O)Nc2ccc3c(c2)nc(CCN2CCN(c4ccccn4)CC2)n3C)cc1 | nt | nt | -25% | -8% | nt | 3.5µM*
COc1ccc(/C=N/Nc2ccc(C(=O)O)cc2)c(OC)c1OC | ? | ? | -8% | -28% | 0% | 41%
COc1ccc(CCN2C(=O)CSC2=Nc2ccc(C)cc2C)cc1OC | ? | ? | -2% | i | 8% | 13µM*
N#C/C(=C\c1ccc(Sc2nc3ccccc3[nH]2)o1)c1ccccc1 | ? | ? | ? | nt | -25% | ?
c1ccc2c(c1)NCC1CCCN21 (configuration not stated) | ? | -8%[46.1 µM] | 8% | ? | 32µM* | 18%
CCCS(=O)(=O)c1nc(S(=O)(=O)c2ccc(C)cc2)c(NC(C)c2ccccc2)s1 (configuration not stated) | ? | -2%[46.1 µM] | -7% | -13% | 5µM* | 14%
COc1ccccc1NC(=O)C1=C(C)Nc2nc3ccccc3n2C1c1ccccc1Cl (configuration not stated) | 26%[46.1 µM] | -4%[46.1 µM] | -14% | -20% | 6% | ?
COc1ccc(N2CCN(c3ccc(NC(=O)/C=C\C(=O)O)cc3)CC2)cc1 | nt | nt | nt | nt | -2% | -10%
COC12C(COC(N)=O)C3=C(C(=O)C(C)=C(N)C3=O)N1CC1C2N1C (configuration not stated) | nt | nt | ? | ? | 13µM* | -10%
O=C(c1ccco1)N1CCN(C2CC(=O)N(c3ccccc3)C2=O)CC1 (configuration not stated) | -10% | 11% | nt | nt | 50µM* | -24%
NCCc1c(-c2ccccc2)n(-c2ccccc2)c2ccccc12 | -28%[46.1 µM] | 13µM* | ? | ? | 4% | -23%
CC(NC(=O)c1ccco1)c1nnc2n1CCN(Cc1ccc(N3CCCC3)cc1)CC2 (configuration not stated) | nt | nt | 1% | -3% | nt | 4%
OCCN1CCN(C(c2cccs2)c2ccc3cccnc3c2O)CC1 (configuration not stated) | nt | 0% | nt | nt | 0.32µM* | nt
Cn1c(=O)[nH]c(=O)c2c1nc(NN)n2CCOc1ccccc1 | 4% | 6% | -11% | -24% | 0% | -4%
CC[C@@]1(c2ccccc2OC)ON(c2ccccc2C(F)(F)F)C1=O | nt | nt | ? | ? | -1% | 32µM*
CN1CCC(Oc2ccc(Sc3ccccc3)cc2)CC1 | ? | ? | -23% | ? | 4% | 18%
CC(=O)OC[C@H]1O[C@H](CC=NO[C@@H](C)CN2CCCc3nc(C)c(C)cc32)C=C[C@@H]1OC(C)=O | nt | 9%[14.2 µM] | nt | nt | nt | nt

Assay outcomes deposited in PubChem BioAssay by National Center for Advancing Translational Sciences (NCATS).
